# Test results taken from PubChem BioAssay (NCATS).
# Values without a mark were called inactive. Records with an inconclusive call do not appear. Some of the results follow. A call without a number means that no potency is given here. The source made the active and inactive calls. Unless noted, the call rests on the fitted dose curve; in most records, active means well fitted curve in the direction sought with a large enough effect; inconclusive means small, poorly fitted or top-dose-only effect, or another doubt; inactive means no such curve, though single readings can be large; an effect the other way counts as inactive or inconclusive.
# Columns and labels:
# [1] = target: Ubiquitin carboxyl-terminal hydrolase 1 (Homo sapiens) (UniProt O94782); test: Inhibitors of USP1/UAF1: Pilot qHTS (AID 504865);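 further: rhodamine fluorescence freed from ubiquitin-rhodamine substrate followed over time; top concentration of the series differs between compounds; nearly all actives have a fitted effect of over 35% in size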
# In short: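 USP1/UAF1 complex at 1 nM preincubated 15 min at room temperature with compound, then Ub-Rho substrate added at 150 nM final. Fluorescence (480/540 nm) read kinetically in 50 mM HEPES pH 7.8, 0.5 mM EDTA, 1 mM TCEP, 0.1 mg/ml BSA, 0.01% Tween-20.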
# CP266 = test: qHTS profiling for inhibitors of Plasmodium falciparum proliferation (AID 504749); further: nearly all actives have a fitted effect of over 60% in size; conditions: P. falciparum in erythrocytes, SYBR Green DNA, 72 h; series mostly up to 28.7 µM
# In short: (§1)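 SYBR Green fluorescence (ex 485 nm, em 535 nm) reports parasite DNA after 72 h compound exposure of infected red cells at 0.3% parasitemia, 2.5% hematocrit; signal normalized to 0.29 uM artemisinin and vehicle wells.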
# CP297 = test: as above; conditions: P. falciparum in erythrocytes, SYBR Green DNA, 72 h; series mostly up to 28.7 µM
# In short: as §1
# CP237 = test: as above; conditions: P. falciparum in erythrocytes, SYBR Green DNA, 72 h; series mostly up to 28.7 µM
# In short: as §1
# CP268 = test: as above; conditions: P. falciparum in erythrocytes, SYBR Green DNA, 72 h; series mostly up to 28.7 µM
# In short: as §1
# CP286 = test: as above; conditions: P. falciparum in erythrocytes, SYBR Green DNA, 72 h; series mostly up to 28.7 µM
# In short: as §1
# HB3 = test: as above; conditions: P. falciparum in erythrocytes, SYBR Green DNA, 72 h; series mostly up to 28.7 µM
# In short: as §1
# PC15 = test: as above; conditions: P. falciparum in erythrocytes, SYBR Green DNA, 72 h; series mostly up to 28.7 µM
# In short: as §1
# TAB113 = test: as above; conditions: P. falciparum in erythrocytes, SYBR Green DNA, 72 h; series mostly up to 28.7 µM
# In short: as §1
# [2] = qHTS Assay for Identification of Small Molecule Agonists for Hypoxia Response Element Signaling Pathway (AID 914; active means well fitted activation curve with a large enough effect in the signal ratio, with a control signal flat, not every such curve was filed as active; the % refers to the signal ratio; further: potency means the concentration at half of the fitted maximal effect); conditions: ME-180 (cervical carcinoma) HRE-bla reporter, beta-lactamase ratio, CoCl2, 17 h; activation: active compounds read high
# In short: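 HRE-bla ME-180 assay for agonist-like enhancement of an EC50 CoCl2 stimulus: 17 h at 37 degrees Celsius, CCF4 for 2.5 h, ratiometric 460/530 nm signal converted to %Activity and fitted to AC50.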
# [3] = target: DNA dC->dU-editing enzyme APOBEC-3G (Homo sapiens) (UniProt Q9HC16); test: qHTS for inhibitors of Vif-A3G interactions: Validation (AID 588379)
# In short: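 Yellow fluorescence (Ex 488, Em 500-530) of Vif-coexpressing HeLa A3G-eYFP cells, scanned by Acumen cytometer, reports blocked A3G degradation. Cells plated at 700/well overnight at 37 deg C before compound addition, then a further overnight compound incubation at 37 deg C.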
# [4] = target: DNA polymerase iota (Homo sapiens) (UniProt Q9UNA4); test: qHTS for Inhibitors of Polymerase Iota: Confirmatory Assay for Cherry-picked Compounds (AID 720496); conditions: Pol iota primer extension, TAMRA/BHQ fluorescence; further: potency means the concentration at half of the fitted maximal effect
# In short: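 Enzyme (10 nM Pol iota) and compound sit together for 15 min at room temperature. Adding annealed primer/TAMRA-reporter/BHQ-2-template substrate, 50 nM final, starts the reaction, which is followed by fluorescence over 10 min.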
# [5] = target: DNA polymerase eta (Homo sapiens) (UniProt Q9Y253); test: qHTS for Inhibitors of Polymerase Eta: Confirmatory Assay for Cherry-picked Compounds (AID 720502); conditions: Pol eta primer extension, TAMRA/BHQ fluorescence, 10 min; further: potency means the concentration at half of the fitted maximal effect
# In short: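 Plates with 10 nM enzyme and compound stood 15 min at room temperature before substrate addition (50 nM final). Displacement of the TAMRA reporter from the BHQ-2 template was tracked for 10 min.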
# [6] = target: Pyruvate kinase (Leishmania mexicana) (UniProt Q27686); test: qHTS Validation Assay for Activators of Leishmania Mexicana Pyruvate Kinase (AID 959)
# In short: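 Eight-point qHTS titrations; enzyme 0.2 nM LmPYK (E451W mutant); substrates 0.5 mM PEP, 0.1 mM ADP; 7 mM MgCl2; 1 h room temperature; PKLight luminescence normalized to neutral control.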
# Chain of Ubiquitin carboxyl-terminal hydrolase 1 (Homo sapiens) (O94782 whole entry, looked up): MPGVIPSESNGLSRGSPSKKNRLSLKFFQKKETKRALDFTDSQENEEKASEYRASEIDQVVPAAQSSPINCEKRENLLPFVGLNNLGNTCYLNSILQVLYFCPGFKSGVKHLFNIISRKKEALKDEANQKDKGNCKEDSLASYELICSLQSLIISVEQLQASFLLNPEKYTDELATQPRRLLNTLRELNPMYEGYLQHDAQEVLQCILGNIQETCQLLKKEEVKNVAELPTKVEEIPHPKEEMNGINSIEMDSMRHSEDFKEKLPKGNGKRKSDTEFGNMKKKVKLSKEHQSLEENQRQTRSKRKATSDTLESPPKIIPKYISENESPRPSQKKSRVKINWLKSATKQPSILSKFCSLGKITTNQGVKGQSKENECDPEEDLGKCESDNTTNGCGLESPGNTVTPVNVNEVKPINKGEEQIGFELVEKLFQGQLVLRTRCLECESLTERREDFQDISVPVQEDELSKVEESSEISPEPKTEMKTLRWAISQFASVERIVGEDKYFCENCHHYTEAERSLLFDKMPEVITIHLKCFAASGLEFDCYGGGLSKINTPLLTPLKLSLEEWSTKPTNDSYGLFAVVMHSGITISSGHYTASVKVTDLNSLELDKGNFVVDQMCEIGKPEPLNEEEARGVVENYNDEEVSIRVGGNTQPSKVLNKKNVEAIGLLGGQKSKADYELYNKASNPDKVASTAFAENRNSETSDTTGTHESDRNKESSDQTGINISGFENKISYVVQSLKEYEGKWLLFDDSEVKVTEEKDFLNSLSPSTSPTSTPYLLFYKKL
# Chain of DNA polymerase iota (Homo sapiens) (Q9UNA4 whole entry, looked up): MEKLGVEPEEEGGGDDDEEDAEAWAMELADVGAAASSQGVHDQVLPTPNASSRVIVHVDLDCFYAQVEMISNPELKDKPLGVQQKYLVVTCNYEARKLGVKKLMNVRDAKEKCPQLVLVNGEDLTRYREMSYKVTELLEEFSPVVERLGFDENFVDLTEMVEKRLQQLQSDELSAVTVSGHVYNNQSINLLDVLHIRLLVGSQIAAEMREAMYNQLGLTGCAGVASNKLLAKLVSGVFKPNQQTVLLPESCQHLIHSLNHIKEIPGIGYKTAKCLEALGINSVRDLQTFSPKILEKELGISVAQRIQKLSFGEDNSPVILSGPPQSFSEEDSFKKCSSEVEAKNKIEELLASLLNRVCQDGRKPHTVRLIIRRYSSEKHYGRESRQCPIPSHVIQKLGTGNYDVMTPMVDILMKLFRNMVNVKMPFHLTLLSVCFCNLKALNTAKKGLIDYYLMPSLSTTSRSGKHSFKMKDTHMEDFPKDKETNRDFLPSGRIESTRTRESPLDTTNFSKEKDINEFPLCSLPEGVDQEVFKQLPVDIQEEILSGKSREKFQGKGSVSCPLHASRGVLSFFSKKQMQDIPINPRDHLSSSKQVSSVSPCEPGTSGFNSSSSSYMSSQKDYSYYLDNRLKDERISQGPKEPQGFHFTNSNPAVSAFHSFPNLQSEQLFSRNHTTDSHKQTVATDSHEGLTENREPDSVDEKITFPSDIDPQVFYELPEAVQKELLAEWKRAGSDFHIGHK
# Chain of DNA polymerase eta (Homo sapiens) (Q9Y253 whole entry, looked up): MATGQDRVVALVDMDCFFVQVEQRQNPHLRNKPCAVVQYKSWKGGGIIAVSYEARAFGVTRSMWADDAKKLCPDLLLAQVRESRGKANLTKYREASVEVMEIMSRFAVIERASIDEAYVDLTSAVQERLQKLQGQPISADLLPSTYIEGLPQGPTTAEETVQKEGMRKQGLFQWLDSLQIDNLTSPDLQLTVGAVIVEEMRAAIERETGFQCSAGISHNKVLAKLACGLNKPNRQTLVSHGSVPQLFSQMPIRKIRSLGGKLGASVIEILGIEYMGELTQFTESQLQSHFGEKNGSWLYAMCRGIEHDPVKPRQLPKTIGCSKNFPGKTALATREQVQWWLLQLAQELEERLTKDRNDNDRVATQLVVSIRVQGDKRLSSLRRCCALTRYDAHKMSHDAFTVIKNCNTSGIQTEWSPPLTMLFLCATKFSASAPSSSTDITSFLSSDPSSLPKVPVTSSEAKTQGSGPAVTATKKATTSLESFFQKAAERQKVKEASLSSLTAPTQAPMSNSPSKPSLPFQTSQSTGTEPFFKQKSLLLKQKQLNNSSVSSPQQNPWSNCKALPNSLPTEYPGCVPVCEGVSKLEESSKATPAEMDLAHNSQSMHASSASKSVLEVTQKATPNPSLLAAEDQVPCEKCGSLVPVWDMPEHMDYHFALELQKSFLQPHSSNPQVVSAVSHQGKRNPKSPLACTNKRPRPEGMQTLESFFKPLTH
# Chain of Pyruvate kinase (Leishmania mexicana) (Q27686 2-499 E452W): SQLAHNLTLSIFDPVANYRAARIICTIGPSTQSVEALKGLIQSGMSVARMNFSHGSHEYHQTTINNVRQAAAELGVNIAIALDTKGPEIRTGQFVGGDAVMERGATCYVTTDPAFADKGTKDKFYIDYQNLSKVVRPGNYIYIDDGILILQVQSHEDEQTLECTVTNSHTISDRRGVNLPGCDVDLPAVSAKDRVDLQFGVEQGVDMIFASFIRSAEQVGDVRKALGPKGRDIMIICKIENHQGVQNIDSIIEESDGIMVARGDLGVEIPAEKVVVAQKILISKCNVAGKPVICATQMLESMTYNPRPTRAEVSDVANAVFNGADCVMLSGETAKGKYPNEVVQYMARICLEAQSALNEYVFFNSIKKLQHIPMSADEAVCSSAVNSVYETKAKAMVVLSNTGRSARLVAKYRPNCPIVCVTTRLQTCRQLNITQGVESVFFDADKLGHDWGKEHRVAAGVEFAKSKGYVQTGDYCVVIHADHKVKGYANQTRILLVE
# Chain of DNA dC->dU-editing enzyme APOBEC-3G (Homo sapiens) (Q9HC16 whole entry, looked up): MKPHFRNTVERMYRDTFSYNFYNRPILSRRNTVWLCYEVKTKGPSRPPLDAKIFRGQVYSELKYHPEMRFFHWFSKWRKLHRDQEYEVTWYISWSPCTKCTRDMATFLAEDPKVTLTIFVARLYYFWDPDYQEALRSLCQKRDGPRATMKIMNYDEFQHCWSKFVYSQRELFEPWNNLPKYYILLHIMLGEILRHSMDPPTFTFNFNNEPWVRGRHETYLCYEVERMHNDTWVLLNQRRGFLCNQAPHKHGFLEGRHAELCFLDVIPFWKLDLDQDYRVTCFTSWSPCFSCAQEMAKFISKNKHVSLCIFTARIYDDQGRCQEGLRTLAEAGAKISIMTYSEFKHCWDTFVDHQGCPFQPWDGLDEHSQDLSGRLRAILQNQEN
smiles,measurement,setting,value
C[C@H]1C[C@@H]2[C@H]3CCC4=CC(=O)C=C[C@@]4(C)[C@@]3(Cl)[C@@H](O)C[C@]2(C)[C@]1(OC(=O)c1ccco1)C(=O)CCl,Potency,[1],inactive
C[C@@H]1C[C@H]2[C@H]3C[C@@H](F)C4=CC(=O)C=C[C@]4(C)[C@@]3(Cl)[C@@H](O)C[C@@]2(C)[C@@H]1C(=O)COC(=O)C(C)(C)C,Potency,CP266,inactive
same,Potency,CP297,inactive
COc1cc2nc(N(C)CCCNC(=O)[C@@H]3CCCO3)nc(N)c2cc1OC,Potency,[1],inactive
same,Potency,CP237,inactive
same,Potency,CP268,inactive
same,Potency,CP286,inactive
same,Potency,CP297,inactive
same,Potency,HB3,inactive
same,Potency,PC15,inactive
same,Potency,TAB113,inactive
CO/N=C(\C(=O)N[C@@H]1C(=O)N2C(C(=O)[O-])=C(C[N+]3(C)CCCC3)CS[C@@H]12)c1csc(N)n1,Potency,CP237,inactive
same,Potency,CP266,inactive
same,Potency,CP268,inactive
same,Potency,CP286,inactive
same,Potency,CP297,inactive
same,Potency,HB3,inactive
same,Potency,PC15,inactive
same,Potency,TAB113,inactive
OC[C@@H]1O[C@@H](n2cnc3c(NC4CCCCC4)ncnc32)[C@@H](O)[C@H]1O,activation,[2],-22.9%
Oc1ccc([C@@H]2CNCCc3c2cc(O)c(O)c3Cl)cc1,outcome,[3],inactive
CCNc1ncc2nc(-c3ccccc3)c(=O)n(C3CC3)c2n1,Potency,[2],2.51 µM (active)
N[C@H](COP(=O)(O)O)C(=O)O,Potency,[1],inactive
same,Potency,CP237,inactive
same,Potency,CP266,inactive
same,Potency,CP268,inactive
same,Potency,CP286,inactive
same,Potency,CP297,inactive
same,Potency,HB3,inactive
same,Potency,PC15,inactive
same,Potency,TAB113,inactive
COc1cc([C@H](Cc2ccccc2)NC(C)=O)oc(=O)c1,Potency,[4],37.7 µM (active)
same,Potency,[5],23.9 µM (active)
C=C(NC(=O)C(=C)NC(=O)c1csc(C2=N[C@@H]3c4csc(n4)[C@@H]4NC(=O)c5csc(n5)[C@@H]([C@](C)(O)[C@H](C)O)NC(=O)[C@@H]5CSC(=N5)/C(=C/C)NC(=O)[C@@H]([C@H](C)O)NC(=O)c5csc(n5)[C@]3(CC2)NC(=O)[C@@H](C)NC(=O)C(=C)NC(=O)[C@@H](C)NC(=O)[C@@H]([C@@H](C)CC)N[C@H]2C=Cc3c([C@H](C)O)cc(nc3[C@@H]2O)C(=O)O[C@H]4C)n1)C(N)=O,Potency,PC15,inactive
O[C@H](C[C@@H]1CCCCN1)c1ccc2c(c1)oc1ccccc12,activation,[2],-0.884%
CO/N=C(\C(=O)N[C@@H]1C(=O)N2C(C(=O)O)=C(CSc3nc(=O)c(O)nn3C)CS[C@@H]12)c1csc(N)n1,Potency,[6],25.1 µM (active)
Nc1ccc(-c2ccc(Nc3cc(S(=O)(=O)O)c(N)c4c3C(=O)c3ccccc3C4=O)cc2)c(S(=O)(=O)O)c1,activation,[2],-7.34%
